Measured values from PubChem BioAssay (NCATS).
Inconclusive results are not listed. A call without a number means that no potency is given here. The source made the active and inactive calls. Unless noted, calls come from the whole dose curve; as a rule, active = well fitted curve in the direction sought with a large enough effect; inconclusive = small, poorly fitted or top-dose-only effect, or another doubt; inactive = no such curve, though single readings can be large; an effect the other way counts as inactive or inconclusive.

Tests used:
[1] = molecular target: Mitogen-activated protein kinase 10 (Mus musculus) (UniProt Q61831); assay: JNK3 AlphaScreen Assay (AID 530; active = well fitted curve in either direction with a large enough effect, not every such curve was filed as active;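 note: kinase came from lysate of stimulated human HepG2 cells; signal reports phosphorylation of biotinylated GST-cJun 1-79 at Ser73 with 10 µM ATP; series mostly up to about 57 µM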)
Summary of the method: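 Compound titrations were preincubated 15 minutes at room temperature with substrate, antibody and pre-activated JNK3-containing HepG2 lysate. Reactions were started with 10 uM ATP and stopped with EDTA-containing bead buffer for AlphaScreen detection.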

[2] = molecular target: Cytochrome P450 3A4 (Homo sapiens) (UniProt P08684); assay: qHTS Assay for Activators of Cytochrome P450 3A4 (AID 885); note: nearly all actives have a fitted effect of over 65% in size; note: potency is the fitted concentration of half-maximal effect
Sequence of Cytochrome P450 3A4 (Homo sapiens) (P08684 whole entry, looked up): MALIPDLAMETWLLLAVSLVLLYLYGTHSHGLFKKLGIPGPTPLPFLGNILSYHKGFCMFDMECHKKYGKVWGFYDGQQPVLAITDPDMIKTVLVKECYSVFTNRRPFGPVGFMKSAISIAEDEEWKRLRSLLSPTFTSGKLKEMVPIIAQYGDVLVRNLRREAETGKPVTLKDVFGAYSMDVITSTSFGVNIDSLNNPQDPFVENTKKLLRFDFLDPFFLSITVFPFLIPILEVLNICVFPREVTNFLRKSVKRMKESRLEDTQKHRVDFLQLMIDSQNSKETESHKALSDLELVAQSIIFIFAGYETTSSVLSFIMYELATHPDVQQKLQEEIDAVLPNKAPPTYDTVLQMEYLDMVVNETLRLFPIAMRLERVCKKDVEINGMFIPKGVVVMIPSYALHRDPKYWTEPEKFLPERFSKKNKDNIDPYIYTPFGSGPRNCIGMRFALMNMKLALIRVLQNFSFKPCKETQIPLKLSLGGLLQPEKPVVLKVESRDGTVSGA
Summary of the method: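 20nM CYP3A4 + 25uM Luciferin-PPXE (=KM), 200mM KPO4; cpd 10 min RT; NADPH regen, 60 min RT; stop w/ detection buffer, 20 min; luminescence. Normalized to 57 uM ketoconazole.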

[3] = molecular target: Calcium and integrin-binding protein 1 (Homo sapiens) (UniProt Q99828); assay: Primary qHTS for Identification of Calcium Integrin Binding Protein 1 (CIB1) Competitor (AID 1508620);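 note: GST tagged CIB1 binding a fluorescein labelled alphaIIb integrin peptide tracer; top concentration of the series differs between compounds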
Sequence of Calcium and integrin-binding protein 1 (Homo sapiens) (Q99828 whole entry, looked up): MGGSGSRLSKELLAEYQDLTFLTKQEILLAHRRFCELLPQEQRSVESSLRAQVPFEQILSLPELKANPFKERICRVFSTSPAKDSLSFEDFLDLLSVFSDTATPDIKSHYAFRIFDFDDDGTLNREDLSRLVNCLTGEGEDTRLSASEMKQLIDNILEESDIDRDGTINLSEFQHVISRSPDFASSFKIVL
Summary of the method: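 CIB1-GST (1 uM final) and compound incubated 15 min at room temperature before adding FITC-alphaIIb peptide tracer (100 nM final). Competition for binding read by fluorescence polarization (ex 480, em 540) after another 15 min at room temperature.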

[4] = qHTS for Inhibitors of Ubiquitin-specific Protease USP2a Using CHOP2 as the Reporter: K633 Counterscreen (AID 652168); note: series mostly up to about 57 µM
Summary of the method: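 Cell-free interference counterscreen without USP2a: compounds pinned into enzyme-free buffer (20 mM Tris pH 8, 2 mM beta-mercaptoethanol, 0.05% Chaps), then DiUb K48-4IQF substrate added (100 nM stock); fluorescence read kinetically, Ex 525/Em 598.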

[5] = qHTS for Inhibitors of Ubiquitin-specific Protease USP2a Using CHOP2 as the Reporter: Cytotox Assay (AID 652170); note: nearly all actives have a fitted effect of over 70% in size; note: potency is the fitted concentration of half-maximal effect
Summary of the method: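 HCT116 human colon cancer cells, 600 per well in DMEM with 10% FBS, exposed to compounds for 72 hr at 37 deg C. ATP measured by CellTiter-Glo luminescence, normalized to DMSO cells and no-cell background.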

[6] = molecular target: Ubiquitin carboxyl-terminal hydrolase 2 (Homo sapiens) (UniProt O75604); assay: qHTS for Inhibitors of Ubiquitin-specific Protease USP2a Using CHOP2 as the Reporter: K484 Substrate (AID 652173);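 note: cleavage of internally quenched K48 di-ubiquitin substrate measured as rising fluorescence over time; nearly all actives have a fitted effect of over 70% in size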; note: potency is the fitted concentration of half-maximal effect
Sequence of Ubiquitin carboxyl-terminal hydrolase 2 (Homo sapiens) (O75604 whole entry, looked up): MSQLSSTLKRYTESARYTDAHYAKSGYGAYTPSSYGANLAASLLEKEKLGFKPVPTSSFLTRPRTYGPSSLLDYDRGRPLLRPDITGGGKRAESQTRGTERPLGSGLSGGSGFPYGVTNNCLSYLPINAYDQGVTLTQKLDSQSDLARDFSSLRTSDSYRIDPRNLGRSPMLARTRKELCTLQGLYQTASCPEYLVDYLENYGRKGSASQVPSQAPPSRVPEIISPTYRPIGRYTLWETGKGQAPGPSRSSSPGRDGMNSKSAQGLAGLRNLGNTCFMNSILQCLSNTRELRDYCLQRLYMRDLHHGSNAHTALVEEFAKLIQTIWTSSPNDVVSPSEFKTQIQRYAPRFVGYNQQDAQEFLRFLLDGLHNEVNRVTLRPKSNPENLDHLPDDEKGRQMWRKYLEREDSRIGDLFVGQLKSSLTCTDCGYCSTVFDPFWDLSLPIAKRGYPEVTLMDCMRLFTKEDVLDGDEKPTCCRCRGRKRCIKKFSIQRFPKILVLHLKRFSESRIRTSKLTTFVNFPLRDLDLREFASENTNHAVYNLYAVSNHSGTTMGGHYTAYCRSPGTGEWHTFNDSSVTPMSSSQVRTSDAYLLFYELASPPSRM
Summary of the method: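 USP2 (dispensed at 5 nM) was pinned with compounds, then DiUb K48 internally quenched fluorescent substrate (dispensed at 100 nM) was added. The buffer was 20 mM Tris pH 8, 2 mM beta-mercaptoethanol and 0.05% CHAPS. Cleavage was read kinetically as rising fluorescence, Ex 525/Em 598.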

[7] = qHTS for Inhibitors of the vitamin D receptor (VDR): Hit Validation using a Texas Red Assay (AID 602201)
From the text: The vitamin D receptor (VDR) is a ligand-activated transcription factor and is partially responsible for the regulation of the endocrine system. This includes the transcriptional regulation of genes involved in the production of the parathyroid hormone (PTH) and the regulation of the blood calcium level. High levels of PHT can cause hypercalcemia in the case of primary and tertiary hyperparathyroidism. The VDR-mediated gene regulation, activated by its ligand 1,25-dihydroxyvitamin D3 (1,25-(OH)2D3), is governed by the recruitment of coactivators. Our hypothesis is that small molecules, with the ability to inhibit the interaction between VDR and certain coactivators, are able to selectively modulate VDR-mediated transcription. […]
In a collaboration between the University of Wisconsin, Milwaukee and the NIH Chemical Genomics Center (NCGC) a HTS-compatible enzymatic assay was developed. The assay uses fluorescence polarization as its read-out to measure the inhibition between VDR and coregulator peptide SRC2-3 exerted by small molecules. […]
Four microliter of either 1.5 uM VDR-LBD, […] LG19078, and 7 nM Texas Red (all final concentrations) in columns 1, 2, and 5 to 48 or 7 nM Texas Red in columns 3 and 4 are dispensed into black medium-binding solid bottom Greiner plates. […] It is then read on the Envision for a fluorescent polarization read-out (Ex 595 nm/Em 615 nm)

CCN(CC)CCn1c(-c2ccccc2)nc2c(NCCOC)nc(C)nc21
outcome [1]: inactive
Potency [2]: inactive
Potency [3]: inactive

Cc1nc(N2CCOCC2)c2nc(-c3ccccc3)n(CC(C)(C)CN(C)C)c2n1
outcome [1]: inactive
Potency [2]: inactive
Potency [3]: inactive

CCCn1c(C)nc2c(NCCN3CCCC3)nc(C)nc21
outcome [1]: inactive
Potency [2]: 15.8 µM (active)
Potency [3]: inactive

CCN(CC)CCCn1c(-c2ccccc2)nc2c(N(CCOC)CCOC)nc(C)nc21
outcome [1]: inactive
Potency [2]: inactive
Potency [3]: inactive

COCCNc1nc(C)nc2c1nc(-c1ccccc1)n2C1CCN(Cc2ccccc2)C1 (centres undefined)
outcome [1]: inactive
Potency [2]: inactive
Potency [3]: inactive

CCCCNc1nc(C)nc2c1nc(-c1ccccc1)n2CCCN(CC)CC
outcome [1]: inactive
Potency [2]: inactive
Potency [3]: inactive

CCCCNc1nc(C)nc2c1nc(-c1ccccc1)n2CCCCN(CC)CC
outcome [1]: inactive
Potency [2]: inactive
Potency [3]: inactive

COCCN(CCOC)c1nc(C)nc2c1nc(-c1ccccc1)n2CCCN(C)C
outcome [1]: inactive
Potency [2]: inactive
Potency [3]: inactive

CCCn1c(-c2ccc(F)cc2)nc2c(N3CCN(CCC(=O)OCC)CC3)nc(C)nc21
outcome [1]: inactive
Potency [2]: inactive
Potency [3]: inactive

CCCn1c(-c2ccc(F)cc2)nc2c(NC3CC4CCC(C3)N4C)nc(C)nc21 (centres undefined)
outcome [1]: inactive
Potency [2]: inactive
Potency [3]: inactive

CCCCNc1nc(C)nc2c1nc(C)n2CCC
outcome [1]: inactive
Potency [2]: inactive
Potency [3]: inactive

COCCN(CCOC)c1nc(C)nc2c1nc(-c1ccccc1)n2CCN1CCCC1
outcome [1]: inactive
Potency [2]: inactive
Potency [3]: inactive

CCCn1c(-c2ccc(F)cc2)nc2c(N3CCC(N(C)C)C3)nc(C)nc21 (centres undefined)
outcome [1]: inactive
Potency [2]: inactive
Potency [3]: inactive

CCCn1c(C)nc2c(NC3CCN(Cc4ccccc4)C3)nc(C)nc21 (centres undefined)
outcome [1]: inactive
Potency [2]: inactive
Potency [3]: inactive

CCCn1c(C)nc2c(N3CCOCC3)nc(C)nc21
outcome [1]: inactive
Potency [2]: inactive
Potency [3]: inactive

CCCn1c(-c2ccc(F)cc2)nc2c(NCC3CCCN3CC)nc(C)nc21 (centres undefined)
outcome [1]: inactive
Potency [2]: inactive
Potency [3]: inactive

Cc1nc(NC2CCCCC2)c2nc(-c3ccccc3)n(CCN(C)C)c2n1
outcome [1]: inactive
Potency [2]: inactive
Potency [3]: inactive

Cc1nc(NC2CCCCC2)c2nc(-c3ccccc3)n(CCCN(C)C)c2n1
outcome [1]: inactive
Potency [2]: inactive
Potency [3]: inactive

CCCn1c(-c2ccc(F)cc2)nc2c(NCCCN3CCOCC3)nc(C)nc21
outcome [1]: inactive
Potency [2]: inactive
Potency [3]: inactive

CCN(CC)CCCCn1c(-c2ccccc2)nc2c(N3CCOCC3)nc(C)nc21
outcome [1]: inactive
Potency [2]: inactive
Potency [3]: inactive

COCCN(CCOC)c1nc(C)nc2c1nc(-c1ccccc1)n2CCN(C)C
outcome [1]: inactive
Potency [2]: inactive
Potency [3]: inactive

CCCn1c(C)nc2c(NC3CCCCC3)nc(C)nc21
outcome [1]: inactive
Potency [2]: inactive
Potency [3]: inactive

Cc1nc(NC2CCCCC2)c2nc(-c3ccccc3)n(CCN3CCCC3)c2n1
outcome [1]: inactive
Potency [2]: inactive
Potency [3]: inactive

CCCCNc1nc(C)nc2c1nc(-c1ccccc1)n2CC1CCN(C)CC1
outcome [1]: inactive
Potency [2]: inactive
Potency [3]: inactive

CCCn1c(-c2ccc(F)cc2)nc2c(NCCN3CCCCC3)nc(C)nc21
outcome [1]: inactive
Potency [2]: inactive
Potency [3]: inactive

Cc1ccc(-c2cc(C(=O)Nc3ccc(-c4nn[nH]n4)cc3)c3ccccc3n2)cc1C
outcome [4]: inactive
Potency [5]: inactive
Potency [6]: 4.85 µM (active)
Potency [3]: inactive

O=C(Nc1ccc(S(=O)(=O)Nc2nccs2)cc1)c1ccncc1
outcome [4]: inactive
Potency [5]: inactive
Potency [6]: inactive
Potency [3]: inactive

Cc1ccc(S(=O)(=O)Nc2cc(F)ccc2C(=O)Nc2nc(-c3ccccc3)cs2)cc1
outcome [4]: inactive
Potency [5]: 3.32 µM (active)
Potency [6]: 0.769 µM (active)
Potency [3]: inactive

Cc1nc(Nc2ccccc2)c2nc(-c3ccccc3)n(CCCN3CCCCC3C)c2n1 (centres undefined)
outcome [1]: inactive
Potency [2]: inactive
Potency [3]: inactive

COc1cccc(NC(=O)c2cc(-c3ccc(C)c(C)c3)nc3ccccc23)c1
outcome [4]: inactive
Potency [5]: inactive
Potency [6]: 9.68 µM (active)
Potency [3]: inactive

Cc1ccc(-c2cc(C(=O)Nc3cccc(Cl)c3)c3ccccc3n2)cc1C
outcome [4]: inactive
Potency [5]: inactive
Potency [3]: inactive

O=C(CSc1nc2ccc(S(=O)(=O)N3CCOCC3)cc2[nH]1)N1CCOCC1
Potency [7]: inactive
Potency [3]: inactive
